A selection: hits, their analogues and other compounds. The true share with any hit is near 0.33%.
FXIIa inh: inhibitors of human coagulation factor XIIa; P00748; 33,000 tested, 0.2% active; AID 701; purified human FXIIa, AMC substrate fluorescence, 2 h; inhibition, % at 10 µM; in the data active = inhibition above about 30%;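 note: 0% = enzyme with vehicle only and 100% = no enzyme blank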
FXIa inh: inhibitors of human coagulation factor XIa | purified human FXIa, fluorogenic AMC substrate cleavage | inhibition, % at 10 µM | 33,000 tested, 0.3% active | AID 687;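 active = inhibition above 40% in the primary screen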;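 note: 0% = enzyme without compound and 100% = blank wells lacking enzyme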
An asterisk follows results filed as active.

`CC(C)N1CCC2(CC1)NC(CO)(CO)CO2` gave FXIIa inh 11 and FXIa inh -2.
`O=c1cccc2n1CC1CC2CN(S(=O)(=O)c2ccccc2)C1` (configuration not stated) gave FXIIa inh 3 and FXIa inh 42*.
For O=C(Nc1ccc(F)cc1)N1CC2CC(C1)c1cccc(=O)n1C2 (configuration not stated) the results were FXIIa inh -10 and FXIa inh -9.

Screening data from PubChem BioAssay.
